The test system of this assay is VDR:RXRa (NR concentration 270 nM, RXRa partner concentration 90 nM). Kind of assay: PBM binding z-score (relative to random genomic background probes); higher = stronger binding; sequences stand for … in GC…GCGATTGACAGCGTAGAATGAAGG
As for the experimental part:
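Protein-binding microarray (Agilent 4x180K custom design, double-stranded 60-nt probes: 5' GC cap, 34-nt variable region, 24-nt constant primer region; full probe sequence given). Purified or IVT nuclear receptor:RXRα heterodimers (3:1 NR:RXRα, mostly 270:90 nM) or homodimers were incubated for 1 h in PBS with 2% milk and no ligand, then detected with Alexa488 antibodies. Fluorescence from o1-orientation probes (~5 replicates averaged) was converted to z-scores against 500 random hg19 background probes. Variable regions are seed direct-repeat (DR0–DR5) sites, all their single-nucleotide variants and half-site ablations.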
In the case of AATACCGGGTCATCGTAGGCCAGAGTACGCACAG, the PBM binding z-score turned out to be 4.42.

On to GCTGCTAGGTCAACTGATGGTCAGGTAAAGCTCG, for which the PBM binding z-score amounted to 1.69.

Sequence ACTAGCAGGCCAAGGTTGGGTCACTCAAACAAAG came in with a PBM binding z-score of 0.381.

Consider ACTAGCAGGCCAAGGGTCACCCAAGATTAGTCCG, for which the PBM binding z-score was found to be 3.3.

For AGTCAAAGTTCAGGACGAGGCAACGTAAAGCACG, the PBM binding z-score turned out to be 1.93.

In turn, GGAGCGAGGGCAAGTTGATAGCAGAGTTTGATGG yielded a PBM binding z-score of 0.407.

Consider TAGCCTAGGTCAGATCGGGCCACTATACGCTATA, for which the PBM binding z-score was determined as 1.39.

For TAGCCTAGGTCATTGAGCCAGTATAGTACGCATC, the PBM binding z-score stood at 2.1.

Sequence ATATCTAGGTTAGCTGGGGTCATTCAGACTAGGC registered a PBM binding z-score of 6.03.

The sequence ACTATCAGTTGAGACGAGGGCAACCGATAGGTTG showed a PBM binding z-score of 0.625.

The sequence AGTCAAAGTTCACTCGGTAACGTAAGATTCAGCT registered a PBM binding z-score of 4.31.

TCTGCTAGGTCAACGACGGTCAGCTAATCTGCTA registered a PBM binding z-score of 2.

For the sequence CCTTACGGGTCACTGACAGGTTGTAGCATTTGGA, the PBM binding z-score amounted to 3.34.

Sequence CATCCAAGGTCAAGGTCAGTGAAAGAGACTCGAA gave a PBM binding z-score of 5.07.

As for GGAACGAGGGCTAGTTGATAGCAGAGTTTGATGG, the PBM binding z-score was -0.607.

Take CCTAGCAGGCGAATCTGGGTCACTCAAGGCTTGA: the PBM binding z-score was -0.0504.

Take CGAACTAGGTCATAACAGGACAGTGAAGGATGAT: the PBM binding z-score was 1.89.

Sequence GCGACTGGGTCATCAGCAGGTTACCATAACTTAA came in with a PBM binding z-score of 2.27.

GATACAGGGTCAGCAAGAGGCCAGAGTATGGAAA: the PBM binding z-score was found to be 3.43.

CCTATTAGTTGACCAGAAGGGCAACCGAAGCTCG showed a PBM binding z-score of 0.596.

Consider GCTAGCAGGCCATGTGGGTCACTCAATGACGGGC, for which the PBM binding z-score stood at 0.49.

In turn, GCTATTAGTTGAGAGGGCAACCGAATGATTCTCG showed a PBM binding z-score of 0.311.

On to TCTAGTTGGTCACGGAGGTCAAACACGACGGGTA, for which the PBM binding z-score was found to be 6.21.

Regarding CCGACTGGGGCAAGTTTACCATAACGCACAGCCA, the PBM binding z-score was found to be 0.191.

In turn, TCATTTAGGTAAAAGGTGAAAGTCGGTGTGGTAA showed a PBM binding z-score of 1.4.

For CGTCCAAGGTCATAGCAGGTCAGTGAAGACAGAT, the PBM binding z-score came to 5.93.

Take CCTAGTTGCTCAAGGTCACACACGCTATAGGTAC: the PBM binding z-score amounted to 4.26.

On to GCTATTAGTTGAAAGGGCATCCGAATGATTCTCG, for which the PBM binding z-score is 0.499.

TTACCTAGGTGAAAGGTCGTTGATGCACGCCTTG: the PBM binding z-score was determined as 2.75.

TAGCCTCGGTCATGGGCCAGTATACCACGCGAAC displayed a PBM binding z-score of -0.162.

For the sequence GCGAATGGGGCATCAGCAGGTTACCATAACTTAA, the PBM binding z-score is -0.212.

Turning to CCGAGTAGGTTATGGGGCATCCAGGCAACGGTGA, the PBM binding z-score was -0.0665.

In the case of ACTAGCAGGCCAAGTTTGGGTGACTCAAACAAAG, the PBM binding z-score was -0.388.

CGTCCAAGGTCAAAGGAGGTCAGTGAAGACAGAT registered a PBM binding z-score of 6.53.

Sequence CATGCAGGGTCAGCTAGGCCAGAGTAGGGACGGC yielded a PBM binding z-score of 3.97.

Turning to ACTAGCAGGCCAAGTTTAGGTCACTCAAACAAAG, the PBM binding z-score is 0.781.

For the sequence CCTACTAGGCCAAAGGTCATTGATTCCAATGCTC, the PBM binding z-score turned out to be 5.12.

Take GCTTGTAGATCAAGATTAAGAAAGACTAAGCTAA: the PBM binding z-score is -0.528.

With CCTACTGGGCCAAAGGTTATTGATTCCAATGCTC, the PBM binding z-score is 1.34.

Take CAAACTGGGTCACGAAAGGTCAAAGTCGAATGAC: the PBM binding z-score is 6.96.

The values above are taken from the supplement of paper PMC6555819.
